Records with an inconclusive call do not appear. Activity calls are given as the source filed them. The call rests on the fitted dose curve; in most records, active means well fitted curve in either direction with a large enough effect (not every such curve was filed as active); inconclusive means small, poorly fitted or top-dose-only effect, or another doubt; inactive means flat fitted curve, though single readings scatter.
Assay: Stat Signaling Pathway (AID 446);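 further: SIE-controlled beta-lactamase reporter measured as 460/530 nm FRET emission ratio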
Conditions: ME-180 (cervical carcinoma) SIE beta-lactamase reporter, IL-6 stimulated, 5 h; series mostly up to 17.2 µM
How it was run: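 Compound effects on IL-6-induced STAT reporter activity were measured in ME-180 cells. After overnight culture, cells were co-treated with 40 pM IL-6 for 5 hrs before beta-lactamase substrate loading at room temperature.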

SMILES	outcome
O=C(COc1ccc2ccccc2c1)N1CCN(C2CCN(Cc3ccccc3)CC2)CC1	inactive
Cc1c(N=Cc2c(O)n(Cc3ccco3)c(=O)[nH]c2=O)c(=O)n(-c2ccccc2)n1C	inactive
CCOc1ccccc1-n1c(O)c(C=Nc2c(C)n(C)n(-c3ccccc3)c2=O)c(=O)[nH]c1=O	inactive
CC1(C)NCCN2C(=O)CSC21 (stereo unspecified)	inactive
OC(c1ccc(F)cc1)C(c1ccccc1)N1CCOCC1 (stereo unspecified)	inactive
CC(C)[C@H]1C(=O)N2CCC[C@H]2[C@]2(O)O[C@](NC(=O)[C@@H]3C=C4c5cccc6[nH]cc(c56)C[C@H]4N(C)C3)(C(C)C)C(=O)N12	inactive
CCN(CC)c1ccc(N=Cc2c(O)n(-c3ccccc3C)c(=O)[nH]c2=O)cc1	inactive
CC(C)(C)OC(=O)c1c(N)n(Cc2ccco2)c2nc3ccccc3nc12	inactive
CCOc1ccccc1-n1c(O)c(C=Nc2ccc(N(CC)CC)cc2)c(=O)[nH]c1=O	inactive
CCCCc1nc(N2CCNCC2)c(C#N)c2c1CSC(C)(C)C2	inactive
Cc1c(N=Cc2c(O)n(CCc3ccccc3)c(=O)[nH]c2=O)c(=O)n(-c2ccccc2)n1C	inactive
CCCCOCCCn1c(N)c(C(=O)OCCOC)c2nc3ccccc3nc21	inactive
CCCCCCn1c(O)c(C=NC2CCN(Cc3ccccc3)CC2)c(=O)[nH]c1=O	inactive
C=CCOC(=O)C1=C(C)OC(N)=C(C#N)[C@@]12C(=O)N(CC(N)=O)c1ccccc12	inactive
O=P(c1ccccc1)(c1ccccc1)N1CCCCC1	inactive
CCCN(CC#CCO)CCC	inactive

From PubChem BioAssay (NCATS)
